# Compound activity (PubChem BioAssay)
# An excerpt weighted towards active compounds, which were near 3% of everything screened.
# SARS PLpro yeast = blocks SARS-CoV papain-like protease in a yeast assay | Potency, µM (titrated, usually from 32.9 µM), inactives show at the highest dose activity, positive = growth rescue, hits mostly activators | hit rate 0.19% among 330,000 | AID 485353 | S. cerevisiae expressing SARS-CoV PLpro, growth rescue; calls by dose curve; note: 0% is about no effect; nearly all actives have a fitted effect of over 55% in size
# Sm TGR inh = inhibitors of Schistosoma mansoni thioredoxin glutathione reductase. Q962Y6. purified TGR, DTNB reduction, TNB absorbance 405 nm. Potency, µM (doses to about 114 µM), for inactives: at the highest dose activity change, negative = inhibition, most hits filed as inhibitors. hit rate 3% among 360,000. AID 485364; active = well fitted inhibition curve with a large enough effect; inconclusive = small, poorly fitted or top-dose-only effect; inactive = no such curve, though single readings can be large or run the other way; note: % is set by controls: 0 for no effect and ±100 for the full control effect; nearly all actives have a fitted effect of over 60% in size
#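 Kinetic colorimetric format: TGR-catalysed, NADPH-driven DTNB reduction monitored via TNB absorbance. Enzyme dispensed at 20 nM; compound exposure 15 min at room temperature before reaction start.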
# Numbers without * were called inactive; u = inconclusive; x = no result shown; [ ] = dose if it differs, or a comment. Potency is the fitted concentration of half-maximal effect.
SMILES,SARS PLpro yeast,Sm TGR inh
O=C(O)CCn1cc(C=C2C(=O)NC(=O)NC2=O)c(-c2ccc(Br)cc2)n1,-2%,0%
COc1cc(C(=O)Nc2ccccc2OCc2cc(=O)n3cc(C)sc3n2)cc(OC)c1OC,x,4%
CCn1cc(C(=O)Nc2ccccc2)c(=O)c2ccc(C)nc21,0%,0%[57.1 µM]
COC1=C(OC)C(=O)C(CCCCCCCCCCO)=C(C)C1=O,-17%,u
CC(=O)Nc1cccc(Nc2nc3ccccc3n3c(C)nnc23)c1,x,9%
CCc1nn(CC(=O)NC2CC2)c(=O)c2cc3ccccc3n12,x,3%
CC(=O)N1c2ccc(S(=O)(=O)NCCC(=O)Nc3ccc(C)cc3Br)cc2CC1C (centres undefined),x,-3%
CCC(=NCc1ccco1)c1c(O)n(C)c(=O)n(C)c1=O,-1%,25µM*
CCCCCCCN(C(=O)CCl)c1cccc(C)c1,10%,u
CC(=O)Nc1ccccc1C,-10%,-2%
COc1ccc(N2CCN(C(=O)c3cc4c(=O)n(Cc5ccco5)ccc4nc3C)CC2)cc1,x,-20%
CC(=O)N1CCCc2cc(S(=O)(=O)N3CCC(C(=O)NCc4cccc(C)c4)CC3)ccc21,x,-2%
O=C(c1cc2ccccc2o1)N1CCN(S(=O)(=O)c2ccc(F)c(F)c2F)CC1,1%,-4%
C=CCn1c(SCC(=O)Nc2cc(C)c(Cl)cc2OC)nnc1-c1ccco1,3%,67%
Cc1ccc(S(=O)(=O)Nc2c(Cl)c(Cl)c(O)c3ccccc23)cc1,-27%,0.32µM*
CCOCCCN(Cc1ccco1)S(=O)(=O)c1cc2c(cc1Cl)NC(=O)CO2,x,18µM*
COc1cc(-c2nc3ccccn3c2/N=C/c2ccccc2)ccc1O,-5%,-10%
Cc1cccc(NC(=O)c2cc(-c3ccc4c(c3)OCCO4)on2)c1,x,2%
CCC1=NNc2cccc3c(OC)ccc1c23,-6%,10µM*
CCc1cc2c(cc3c(=O)n(CC(=O)NCCc4ccc(OC)cc4OC)nc(CC)n32)s1,x,-2%
CCOc1cc2[nH]c(=S)n(CCCN(CC)CC)c(=O)c2cc1OCC,12%,6.3µM*
CC1CCCC(C)N1C(=O)COC(=O)/C=C/c1ccc(Br)o1 (centres undefined),-4%,x
CCOc1cccc(CNc2ccc(O)cc2)c1OCc1ccc(Cl)cc1Cl,-7%,u
CCOC(=O)NNC1CC(=O)N(c2ccc(OC)cc2)C1=O (centres undefined),0%,0%
COc1ccc(-c2noc(CN(C)Cc3ccccc3)n2)cc1,2%,9%
SMILES,SARS PLpro yeast,Sm TGR inh
O=C(/C=C/c1ccc(Br)o1)OCc1ccccc1,-9%,22µM*
CCC(C)NC(=O)Cn1c(=O)c2cccn2c2ccc(F)cc21 (centres undefined),x,-8%
Cc1ccc(Cl)cc1-n1c(CCC(=O)O)ccc1-c1cccs1,x,40µM*
O=[N+]([O-])c1cccc(N=NN(CCO)c2cccc([N+](=O)[O-])c2)c1,-1%,-5%
COC(=O)c1c(S(C)(=O)=O)nc(-c2ccccc2)[nH]c1=O,14%,25µM*
Cn1cc(NC(=O)c2cc(NC(=O)c3cc(NC=O)cn3C)cn2C)cc1C(=O)NCCC(=N)N,1%,14µM*
COc1cccc(NC(=O)C(Cc2ccccc2)NS(=O)(=O)c2ccc3c(c2)oc(=O)n3C)c1 (centres undefined),x,-1%
C=CCNc1nnc(SC2CC(=O)N(c3ccc(OCCC)cc3)C2=O)s1 (centres undefined),-43%,4µM*
COc1ccc(N2CCN(C(=O)COc3ccccc3C#N)CC2)cc1,x,-4%
COc1ccc(C(=O)NC(=S)NCc2ccco2)cc1,13%,7.1µM*
Fc1ccccc1C1CC(c2ccco2)=Nc2ccccc2S1 (centres undefined),-5%,8.9µM*
O=c1c2ccccc2nc(-c2ccco2)n1Cc1ccccc1,x,50µM*
Cn1c(OCc2ccco2)nc2c1c(=O)n(Cc1ccc(Cl)c(Cl)c1)c(=O)n2C,-14%,22µM*
COc1ccc(/C=N/N2CCN(c3ccc(Cl)cc3)CC2)cc1,3%,7%
CC(O)c1nc2ccccc2n1CCCc1ccccc1 (centres undefined),u,-16%
Cc1ncc(CN2CCCC(C(=O)Nc3ccc(-c4ccco4)cc3)C2)n1C (centres undefined),1%,4%
Cn1c(=O)c2c(-c3ccc(Cl)cc3)n(Cc3ccccc3)cc2n(C)c1=O,x,-8%
Oc1ccc(CNc2cccc(C(F)(F)F)c2)c2cccnc12,u,0.32µM*
Cc1ccc(CCNS(=O)(=O)c2c(C)nc3sc(C)c(C)n3c2=O)cc1,x,12%
O=C(NC1CCCCC1)c1nn2c(C(F)(F)F)cc(-c3ccco3)nc2c1Br,6%,25µM*
COc1ccc(S(=O)(=O)c2c(C)c(NS(=O)(=O)c3ccccc3)cc(C)c2O)cc1,-2%,-18%
Cc1cc(C)cc(NC(=O)COc2cccc3c(=O)n(C)ccc23)c1,x,8%
